In the library only some 21% were active in any assay of this set; here they are far more common.
Pf growth 48h: Primary qHTS for delayed death inhibitors of the malarial parasite plastid, 48 hour incubation. P. falciparum luciferase growth in erythrocytes, 48 h. Potency, µM (titrated, usually from 28.7 µM), for the others: at the top dose activity change, negative = inhibition, actives largely listed as inhibitors. 310,000 tested, 5.9% active. AID 504832, 2011; further: potency means the concentration at half of the fitted maximal effect; on the % scale 0 is the no-effect control and ±100 the full control effect
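Parasite viability was followed by luminescence of a genomically integrated firefly luciferase. Cultures held 0.1% parasitemia at 2% hematocrit (final), incubated under 5% CO2 at 37 C.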
CHX counter: Cycloheximide Counterscreen for Small Molecule Inhibitors of Shiga Toxin; max response, %; cell reporter, cycloheximide protein synthesis inhibition counterscreen; 300,000 tested, 12% active; in the data active means max response mostly above about 13%, no sharp cut-off; inactive means mostly below about 14%; further: read at 38.3 µM for the half of the compounds with a filed dose; 0% is about no effect
Shiga toxin inh: A qHTS for Small Molecule Inhibitors of Shiga Toxin; Vero cells, Shiga toxin protein synthesis inhibition reporter; inhibition, % at 38.7 µM; 290,000 tested, 9.2% active; AID 2315, 2010; in the data active means inhibition mostly above about 28%, no sharp cut-off; inactive means mostly below about 43%; further: 0% is about no effect
Pf growth 96h: Primary qHTS for delayed death inhibitors of the malarial parasite plastid, 96 hour incubation; Potency, µM (doses to about 28.7 µM), inactives show top-dose activity change, negative = inhibition, most hits filed as inhibitors; AID 504834, 2011; 320,000 tested, 6.9% active; P. falciparum luciferase reporter growth, 96 h; further: potency means the concentration at half of the fitted maximal effect; on the % scale 0 is the no-effect control and ±100 the full control effect
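96 h incubation, 37 C, 5% CO2, of luciferase-reporter P. falciparum-infected RBCs (2% hematocrit, 0.05% parasitemia final) with test compounds; endpoint luminescence.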
NS1 inh: qHTS Assay for Inhibitors of Influenza NS1 Protein Function; Potency, µM (top dose mostly 46.1 µM), for the others: at the top dose activity, positive = more growth; 270,000 tested, 0.4% active; AID 2326, 2010; calls by dose curve; further: potency means the concentration at half of the fitted maximal effect; actives are rising curves; nearly all actives have a fitted effect of over 50% in size
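OD600 was taken as the measure of yeast growth restored by compound in an NS1-expressing S. cerevisiae strain. Cells had been washed out of glucose medium and diluted 1:100 into galactose -URA medium, pH 6.0.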
Starred values were filed as active, the others as inactive; ? = inconclusive; · = no result given; + = active, no number; [ ] = remark or other dose. Unless noted, the call rests on the fitted dose curve; in most records, active means well fitted inhibition curve with a large enough effect; inconclusive means small, poorly fitted or top-dose-only effect, or another doubt; inactive means no such curve, though single readings can be large or run the other way.

SMILES	Pf growth 48h	CHX counter	Shiga toxin inh	Pf growth 96h	NS1 inh
CC(C)[C@H](NC(=O)c1ccccc1Cl)C(=O)OCc1cc(=O)n2cc(Br)ccc2n1	20%	19	-3	65%	-13%
O=C(N/N=C\c1c(O)ccc2ccccc12)c1cncc(Br)c1	2.9µM*	0	-7	2.3µM*	-70%
O=C(Nc1ccccc1)N1CCc2ccccc2C1	216%	60*	+	58%	-8%
Cc1ccc(-c2nnc(Nc3ccc(C(=O)N(C)C)cc3)c3ccccc23)cc1S(=O)(=O)NCC1CCCO1 (stereo unspecified)	2.3µM*	-3	-3	?	-2%
CS(=O)(=O)N1CCc2cc(C(=O)NC3CC3)ccc21	-10%	1	20	10%	·
C[N+](C)(C)CC/C=C1/c2ccccc2CSc2ccccc21	9.3µM*	-2	14	4.1µM*	18%
CC(C)(C)c1ccc(C(=O)NCC(=O)OCC(=O)c2ccc3c(c2)-c2ccccc2C3)cc1	8%	2	-2	23%	25%
CCCCn1nnc(NC(=O)c2ccco2)n1	32%	26*	13*	?	-2%
Cc1cc(Nc2ccccc2C(=O)O)nc2nc3ccccc3c(=O)n12	?	-1	-14	25%	-2%
N#CC1=C(N)C(C#N)(C#N)[C@H](c2c(F)cccc2F)[C@H]2CC3(CC=C12)OCCO3	5.2µM*	-2	-3	79%	?
O=c1nc(N/N=C/c2ccccn2)cn[nH]1	1µM*	46*	125*	-6%[1.15 µM]	-11%
Clc1ccccc1C1=CC(c2ccco2)n2nnnc2N1 (stereo unspecified)	4%	1	-3	24%	-8%
CCOc1ccc2nc(NC(=O)CS(=O)(=O)c3ccc(C)cc3)sc2c1	·	25	20	12%	5%
O=C(CNC(=S)NC(=O)c1ccc(F)cc1)c1ccccc1	40%	6	10	20%	-2%
C=CCOc1ccccc1CN1CCN(CCc2ccccc2)C(CCO)C1 (stereo unspecified)	?	-4	-4	?	-4%
O=C1c2ccccc2C(=O)C1(CO)c1ccc(OC(F)F)cc1	12µM*	53*	27*	126%	11%
O=C(Cc1cccs1)Nc1ccc(F)c(S(=O)(=O)N2CCOCC2)c1	?	·	·	6.6µM*	·
COc1ccc(NC(=O)CCNS(=O)(=O)c2ccc3c(c2)c(=O)n(C)c(=O)n3C)c(OC)c1	-11%	-5	-8	·	?
O=C(/C=C/c1ccc(Cl)c(Cl)c1)NC1=NCCS1	21%	35*	79*	0%	4%
Cc1nnc(SCC(=O)N2c3ccccc3Sc3ccccc32)n1N	-12%	-2	1	251%	-1%
Cn1c(SCC(=O)N/N=C/c2ccc([N+](=O)[O-])s2)nnc1-c1ccc(Cl)cc1	10µM*	10*	-11	5.2µM*	-44%
Cc1ccc(C(=O)Oc2ccc3c(c2)ncn3C)cc1	17%	49*	99*	-26%	-51%
O=C(CSc1nc2ccccc2o1)NCC(=O)c1ccccc1	19%	15	11	-9%	-5%
O=C(c1ccccc1)N1N=C(C(F)(F)F)CC1(O)c1ccc(F)cc1 (stereo unspecified)	18%	25*	59*	2%	18%
COc1cc(/C=N/Nc2snc(SC)c2C#N)cc(OC)c1OC	4%	-2	-16	·	-6%
SMILES	Pf growth 48h	CHX counter	Shiga toxin inh	Pf growth 96h	NS1 inh
COc1cccc(CNC(=O)c2ccncc2)c1	30%	-2	-17	-2%	9%
COC(=O)c1sccc1NC(=S)N1CCN(c2cccc(C)c2C)CC1	?	-2	-13	75%	-2%
CN(CC(=O)Nc1ccccc1C(F)(F)F)C(=O)C1CC1	3%	·	·	16%	·
COc1ccc(CC(=O)Nc2ccc(F)c(Cl)c2)cc1S(=O)(=O)N1CCOCC1	6.6µM*	·	·	?	·
O=C1N=C(N2CCOCC2)S/C1=C\c1cccs1	?	22*	39*	1%	-5%
O=C(Nc1ccc(F)c(F)c1)c1ccc(F)c(S(=O)(=O)N2CCC3(CC2)OCCO3)c1	?	10	22	10µM*	·
C[C@@H](C(=O)Nc1nc(-c2ccccn2)cs1)N1C(=O)C2CCCCC2C1=O (stereo partly specified)	·	-2	-8	12µM*	-1%
O=C(CSc1nc2ccccc2o1)Nc1ccccc1	175%	8.5*	30	?	-56%
COc1ccccc1Nc1ccncc1[N+](=O)[O-]	?	-4	-4	?	-3%
O=C(Nc1ccc(C(F)(F)F)cc1)C1(c2ccccc2)CC1	4%	12*	18	21%	-2%
CC(C)(C)c1cc(CCC(=O)N2CCCC2)cc(C(C)(C)C)c1O	1%	-3	-18	-31%	18%
S=C(Nc1ccccc1)Nc1ccc(Cl)cc1Cl	65%	29*	139*	88%	10%
O=C(C1=C[C@@H](c2ccc(C(F)(F)F)cc2)C[C@@H](OCc2ccc(CO)cc2)O1)N1CCN(Cc2ccc3c(c2)OCO3)CC1	?	11	5	2.3µM*	-3%
CC1(C)CC(=O)C=C(c2cccc3c2sc2ccccc23)C1	-9%	·	·	11%	·
CCOC(=O)c1cnc2ccccc2c1Nc1ccc(C(=O)O)cc1	?	12	-6	?	1%
O=[N+]([O-])c1ccccc1Nc1nc(-c2cccnc2)cs1	?	26*	·	?	-29%
Fc1ccc(-c2csc(-c3cccnc3)n2)cc1F	·	23	61*	0%	-86%
Nc1nc(SCC(=O)N2CCCC2)[nH]c(=O)c1NC(=O)c1cccs1	7%	-2	-2	14%	0%
COc1cccc(C(=O)/C=C/Nc2ccc(S(=O)(=O)Nc3cnc4ccccc4n3)cc2)c1	36%	69*	98*	3%	21%
c1ccc(-c2csc3ncnc(N4CCN(Cc5ccc6c(c5)OCO6)CC4)c23)cc1	13µM*	-4	-2	?	7%
O=C(NC(=S)N(CCO)Cc1ccccc1)c1cc(Br)ccc1Cl	?	-1	4	14%	-1%
CCOc1cccc(CNCCCSc2ncccn2)c1	-19%	-2	2	?	6%
CC1(C)CCC(=O)N[C@H]1CC(=O)C[C@H]1NC(=O)CCC1(C)C	·	·	·	·	0%
O=S(=O)(NCCc1cn(S(=O)(=O)c2ccccc2)c2ccccc12)c1ccccc1	·	-4	-2	·	·
CCOC(=O)C1CCCN(S(=O)(=O)c2ccc3c4c(cccc24)C(=O)N3CC)C1 (stereo unspecified)	10µM*	·	·	?	·
Cc1ccc(NC(=O)C2CC(=O)Nc3nncn32)cc1 (stereo unspecified)	-3%	4	-2	23%	·

Compound activity: PubChem, National Center for Advancing Translational Sciences (NCATS)
